Results on 13 compounds are retold here after PubChem BioAssay (NCATS).

The nature of experiment [1]: Primary qHTS for small molecule stabilizers of the endoplasmic reticulum resident proteome: Secreted ER Calcium Modulated Protein (SERCaMP) assay (AID 1508630). Further: on the % scale 0 is the no-effect control and ±100 the full control effect. Put shortly: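 The SH-SY5Y reporter protocol was run at 3 concentrations up to 38.3 uM (primary) or 11 concentrations (follow-up): 16 h compound, 100 nM thapsigargin for 4 h, then extracellular luciferase luminescence.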
(In general: qHTS replaces the single test concentration by a dilution series.)

Experiment [2] concerns the target Cytochrome P450 2D6 (Homo sapiens) (UniProt P10635). The experiment in a line: Cytochrome P450 family 2 subfamily D member 6 (CYP2D6) small molecule antagonists: luciferase biochemical (cell-free) qHTS assay (AID 1645840; active means well fitted curve in the direction sought with a large enough effect in the repeat runs; an effect the other way counts as inactive or inconclusive; further: nearly all actives have a fitted effect of over 55% in size; further: potency means the concentration at half of the fitted maximal effect). An outline of the steps:
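P450-Glo CYP2D6 system: proluciferin substrate converted by enzyme to luciferin, read by luminescence proportional to activity. Enzyme-substrate mix with compound 10 min at room temperature, then NADPH regeneration 1 h before detection reagent.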

In experiment [3] the target is Cytochrome P450 2C9 (Homo sapiens) (UniProt P11712). The experiment in a line: Cytochrome P450 family 2 subfamily C member 9 (CYP2C9) small molecule antagonists: luciferase biochemical (cell-free) qHTS assay (AID 1645842; active means well fitted curve in the direction sought with a large enough effect in the repeat runs; an effect the other way counts as inactive or inconclusive; further: nearly all actives have a fitted effect of over 55% in size; further: potency means the concentration at half of the fitted maximal effect). Put shortly:
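P450-Glo CYP2C9 system: proluciferin substrate with enzyme in mix containing 0.4% BSA, 10 min at room temperature, then NADPH regeneration solution added and incubated 1 h at 37C. Detection reagent stopped reaction; luminescence read after 20 min as RLU.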

The nature of experiment [4]: Primary qHTS for inhibitors of nuclear receptor binding SET domain protein 2 (NSD2) in an isogenic RCH-ACV NSD2 p.E1099K mutant (9B) (AID 1645876). Further: nearly all actives have a fitted effect of over 70% in size. Further: potency means the concentration at half of the fitted maximal effect. On activity change, negative = viability loss: on the % scale 0 is the no-effect control and ±100 the full control effect.
The target of the next experiment is Papain (Carica papaya) (UniProt P00784). The experiment is described as follows: Primary qHTS assay for inhibitors of the protease papain (AID 1645873).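 Further: papain turnover of Z-FR-AMC read as the AMC fluorescence gain over 10 min; series mostly up to about 50 µM; on the % scale 0 is the no-effect control and ±100 the full control effect.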
A short description of experiment [5]: A High-Content qHTS Against Drug Library for the Identification of Small Molecules that Inhibit DYT1 Early Onset Primary Dystonia-Associated Cell Pathology (AID 1645839; calls by dose curve; further: series mostly up to about 46 µM). An outline of the steps: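 High-content imaging quantified EGFP-TorsinA mislocalization in HEK293-derived cells inducibly expressing DYT1 mutant torsinA, after 48 h exposure to compound given together with tetracycline induction. Cell count served as a toxicity channel alongside %pathology.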

Where “and” joins values, the source holds several entries; their conditions need not be identical. Identical values can stand only once. Records with an inconclusive call do not appear. Unmarked numbers belong to inactive results. Calls of active or inactive are those of the source. Unless noted, the call rests on the fitted dose curve; in most records, active means well fitted curve in the direction sought with a large enough effect; inconclusive means small, poorly fitted or top-dose-only effect, or another doubt; inactive means no such curve, though single readings can be large; an effect the other way counts as inactive or inconclusive.

Sequence of Cytochrome P450 2D6 (Homo sapiens) (P10635 whole entry, looked up): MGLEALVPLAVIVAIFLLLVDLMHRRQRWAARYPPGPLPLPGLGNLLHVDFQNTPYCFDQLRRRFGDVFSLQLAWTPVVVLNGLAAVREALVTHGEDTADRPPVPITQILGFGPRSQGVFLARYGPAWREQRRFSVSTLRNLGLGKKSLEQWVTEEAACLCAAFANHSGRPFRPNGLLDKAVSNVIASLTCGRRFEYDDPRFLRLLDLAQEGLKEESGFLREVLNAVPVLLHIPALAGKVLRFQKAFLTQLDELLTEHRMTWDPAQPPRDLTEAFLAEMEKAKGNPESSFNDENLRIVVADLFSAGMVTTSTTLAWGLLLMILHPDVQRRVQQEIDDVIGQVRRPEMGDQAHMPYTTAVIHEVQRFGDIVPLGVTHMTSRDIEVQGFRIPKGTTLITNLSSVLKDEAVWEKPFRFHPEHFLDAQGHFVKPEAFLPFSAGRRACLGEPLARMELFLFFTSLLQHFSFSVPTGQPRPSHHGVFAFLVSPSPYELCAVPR
Sequence of Papain (Carica papaya) (P00784 whole entry, looked up): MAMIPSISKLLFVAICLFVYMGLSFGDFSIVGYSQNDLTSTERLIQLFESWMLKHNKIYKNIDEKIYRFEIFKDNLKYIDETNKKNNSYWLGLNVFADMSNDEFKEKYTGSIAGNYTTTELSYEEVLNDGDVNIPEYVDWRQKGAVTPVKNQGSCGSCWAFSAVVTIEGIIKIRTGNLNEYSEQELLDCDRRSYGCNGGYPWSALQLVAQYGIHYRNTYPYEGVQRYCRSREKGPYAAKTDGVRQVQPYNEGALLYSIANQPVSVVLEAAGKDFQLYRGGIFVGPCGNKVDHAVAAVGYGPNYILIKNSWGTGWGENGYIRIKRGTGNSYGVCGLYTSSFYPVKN
Sequence of Cytochrome P450 2C9 (Homo sapiens) (P11712 whole entry, looked up): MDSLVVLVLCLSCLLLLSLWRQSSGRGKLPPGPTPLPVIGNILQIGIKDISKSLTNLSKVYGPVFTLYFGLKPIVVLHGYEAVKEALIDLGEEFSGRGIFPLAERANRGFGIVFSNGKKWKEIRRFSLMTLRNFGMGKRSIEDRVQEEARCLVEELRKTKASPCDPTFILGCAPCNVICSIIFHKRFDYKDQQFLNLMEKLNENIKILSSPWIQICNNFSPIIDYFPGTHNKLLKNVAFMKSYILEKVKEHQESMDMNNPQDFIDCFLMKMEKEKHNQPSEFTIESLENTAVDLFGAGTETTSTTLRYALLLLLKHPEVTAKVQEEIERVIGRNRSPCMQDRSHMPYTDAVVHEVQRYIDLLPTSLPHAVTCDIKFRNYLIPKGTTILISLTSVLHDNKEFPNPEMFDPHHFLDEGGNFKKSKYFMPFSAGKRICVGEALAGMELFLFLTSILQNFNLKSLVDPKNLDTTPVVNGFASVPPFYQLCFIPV

`CCCCCCCCCCCC[N+](C)(C)Cc1ccccc1`: in experiment [1], the Potency result is “inactive”. The Potency in experiment [2] was 195 nM (active); in experiment [3], 15500 nM (active); in experiment [4], 473 nM (active).
For the compound `O=C(OCCN1CCOCC1)c1cccnc1Nc1cccc(C(F)(F)F)c1`, the Potency result in experiment [1] and in experiment [4] was “inactive” each time.
`CC(C)(C)c1nnc(NS(=O)(=O)c2ccccc2)s1`: the Potency entry in experiment [1], in experiment [2] and in experiment [4] was “inactive” throughout.
As for `CCC1=C[C@@H]2CN(C1)Cc1c([nH]c3ccccc13)[C@@](C(=O)OC)(c1cc3c(cc1OC)N(C)[C@H]1[C@@](O)(C(=O)OC)[C@H](OC(C)=O)[C@]4(CC)C=CCN5CC[C@]31[C@@H]54)C2`, the Potency entry in experiment [1] was “inactive”. Moreover, the Potency in experiment [4] is 2.1 nM (active) and 162 nM (active).
On to `Cc1nc(N)nc(N)c1-c1ccc(Cl)c(Cl)c1`, for which the Potency result in experiment [1] and in experiment [3] was “inactive” throughout. Moreover, the Potency in experiment [4] was 266 nM (active).
Turning to `CCN(CC)CCNC(=O)c1ccc(NS(C)(=O)=O)cc1`, in experiment [1], the Potency entry was “inactive”. Also, the outcome in the experiment with Papain (Carica papaya) was inactive.
As to `COc1ccc(OC(=O)N(CC(=O)O)Cc2ccc(OCCc3nc(-c4ccccc4)oc3C)cc2)cc1`, in experiment [1], the Potency entry is “inactive”. For the same compound, the Potency in experiment [3] was 17400 nM (active).
`O=C(CS(=O)Cc1ccco1)NC/C=C\COc1cc(CN2CCCCC2)ccn1` (centres undefined): the Potency entry in experiment [1], in experiment [3] and in experiment [4] was “inactive” throughout.
Take `N[C@@H](Cn1ccc(=O)c(O)c1)C(=O)O`: the Potency entry in experiment [1] was “inactive”. In addition, in the experiment with Papain (Carica papaya), the call was inactive. The activity change, negative = viability loss in experiment [4] is -1.02% [at 4.96 µM].
As to `Cc1c(N)cccc1C(F)(F)F`, the Potency result in experiment [1], in experiment [2], in experiment [3] and in experiment [4] was “inactive” in each case.
As for `O=C(c1ccccc1)c1ccccc1`, in experiment [5], the Potency result is “inactive”.
`O=C1NC(=O)/C(=C/c2ccc3c(c2)OC(F)(F)O3)S1`: the Potency entry in experiment [1] is “inactive”. In addition, the compound was called inactive in the experiment with Papain (Carica papaya).
In the case of `CCOC(=O)c1ccc(NC(=O)CN2CCCCC2)cc1`, the Potency result in experiment [1], in experiment [3] and in experiment [4] was “inactive” in each case.
